Data on 15 compounds can be found in PubChem BioAssay (NCI).

This is part of a sample that, as a whole, favours compounds with a hit. Of some 83,000 tested, about 20% had one in any assay.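 48-hour exposure, single concentration, 96-well plates; percent growth endpoint where 0 means no net growth. Active: below 10.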 A number with no mark means an inactive call. Activity calls are given as the source filed them.

Test in all cases: NCI-60 one-dose screen, 48 h (100 = growth as untreated, 0 = no growth, -100 = all killed)
Conditions in all cases: 10 µM unless noted

In assay [1] the test system is T-47D breast.
For assay [2], the system named is BT-549 breast.
Assay [3] deals with MDA-MB-435 melanoma.
Assay [4] concerns SW-620 colon.
Assay [5] relates to MCF7 breast.
Assay [6] has as its system HCT-116 colon.
The subject of assay [7] is HCC-2998 colon.
For assay [8], the system named is KM12 colon.

As to `O=C1c2c(c3c4ccc(Br)cc4oc3c3[nH]c4ccccc4c23)C(=O)N1O`, the growth in assay [1] was 11.8%; in assay [2] it was 27.6%; in assay [3], 19.1%; in assay [4], 37.3%; in assay [5], 22.4%; in assay [6], 17.9%. The growth is 66.9% in assay [7] and 17.1% in assay [8].
For the compound `COc1ccc(OC)c(-c2c(C#N)c(-c3cccs3)nc3c2c(-c2ccccc2)nn3-c2ccccc2)c1`, the growth in assay [1] was 94.3%; in assay [2] it was 121%; in assay [3] it was 104%; in assay [4], 93.9%; in assay [5], 98.6%; in assay [6], 91.7%. Besides, the growth in assay [7] is 110%; in assay [8], 105%.
For `O=C(/C=C/c1cccs1)c1ccc(Cl)nc1`, the growth in assay [1] was 97.3%; in assay [2], 101%; in assay [3], 94.2%; in assay [4], 105%; in assay [5], 67.7%; in assay [6] it was 91.1%. Moreover, the growth is 111% in assay [7] and 104% in assay [8].
Turning to `CCSc1nc(NC)c2cc(-c3ccc(C(F)(F)F)cc3)ccc2n1`, the growth is 91.4% in assay [1]; 94.4% in assay [2]; 102% in assay [3]; 105% in assay [4]; 92.8% in assay [5]; 96.9% in assay [6]. Further, the growth in assay [7] is 111%; in assay [8], 103%.
`CC[C@]12C=CCN3CC[C@@]4(c5cc(NC(=O)CCC(=O)OCc6cn(Cc7ccc(F)cc7)nn6)c(OC)cc5N(C)[C@H]4[C@@](O)(C(=O)OC)[C@@H]1OC(C)=O)[C@@H]32`: the growth is 102% in assay [1]; 108% in assay [2]; 101% in assay [3]; 104% in assay [4]; 96.4% in assay [5]; 96.3% in assay [6]. Further, the figures for the growth in assay [7] and in assay [8] were 106% and 103%, respectively.
`CN1C(=O)/C(=C/c2ccc(C(=O)Nc3ncc(Cc4ccc(Cl)cc4)s3)cc2)SC1=S`: the growth was 37.8% in assay [1]; 46.7% in assay [2]; -32% (active) in assay [3]; 28.9% in assay [4]; 55.5% in assay [5]; 24.2% in assay [6]. For the same compound, the growth in assay [7] was 59.3%; in assay [8], 21.1%.
As to `COc1ccc(-c2nc3c(c(-c4ccccc4)nn3-c3ccccc3)c(-c3ccc(N4CCOCC4)cc3)c2C#N)cc1`, the growth is 94.3% in assay [1]; 95.3% in assay [2]; 99.2% in assay [3]; 90.4% in assay [4]; 84.6% in assay [5]; 96% in assay [6]. The growth in assay [7] is 108%; in assay [8] it was 104%.
Consider `Cc1ccccc1Cn1cnc2ccc(-c3cc(NC(=O)c4ccc(NC5CCN(C)CC5)cc4)n[nH]3)cc21`, for which the growth was 92.2% in assay [1]; 68.2% in assay [2]; 61% in assay [3]; 93.1% in assay [4]; 77.1% in assay [5]; 48.8% in assay [6]. The results for the growth in assay [7] and in assay [8] were 90.5% and 39.6%, respectively.
Consider `O=C(Cn1c2c(c3ccccc31)CCCC2)Nc1ccc(-c2nc3ccccc3s2)cc1`, for which the growth in assay [1] is 80.1%; in assay [2], 115%; in assay [3], 104%; in assay [4], 109%; in assay [5] it was 30.8%; in assay [6] it was 125%. The growth was 108% in assay [7] and 101% in assay [8].
Consider `O=C(CSc1nc2sc3c(c2c(=O)n1-c1ccccc1)CCCCC3)N/N=C/c1ccc(F)cc1`, for which the growth in assay [1] is 16.9%; in assay [2] it was 48.4%; in assay [3], 70%; in assay [4] it was 53%; in assay [5] it was 26.8%; in assay [6] it was -26.2% (active). Moreover, the growth is 106% in assay [7] and 42.6% in assay [8].
As to `COc1ccc(/C=C2\COc3ccc(O)cc3C2=O)c(OC)c1OC`, the growth in assay [1] was 64.7%; in assay [2], 72.3%; in assay [3], 24.9%; in assay [4], 38.9%; in assay [5], 24.5%; in assay [6], 70.8%. Also, the figures for the growth in assay [7] and in assay [8] were 86.4% and 44.3%, respectively.
`Cc1cccc(Cl)c1NC(=O)c1ccc2nc(NC(=O)NCCN(C)C)sc2c1`: the growth in assay [1] was 88.1%; in assay [2], 82.1%; in assay [3] it was 47%; in assay [4], 103%; in assay [5], 48.9%; in assay [6] it was 92.1%. Also, the growth in assay [7] was 105%; in assay [8], 97.1%.
With `CCCCCCCCCCCCCCCC(N)c1ccccc1` (stereo not given), the growth in assay [1] was 33.5%; in assay [2], 92.9%; in assay [3] it was 6.53% (active); in assay [4], -49.3% (active); in assay [5], -67.3% (active); in assay [6] it was -100% (active). The values for the growth in assay [7] and in assay [8] were -98.2% (active) and -75.4% (active), respectively.
With `COCCNC(=O)c1ccc(-c2nc3ccc4[nH]ncc4c3c3c2CCCC3)cc1`, the growth in assay [1] is 44.5%; in assay [2], 10.3%; in assay [3], 16.4%; in assay [4] it was 11%; in assay [5], 35.9%; in assay [6], 13%. Moreover, the growth in assay [7] is 47.5%; in assay [8] it was 19.7%.
On to `O=C(Cn1cc(CN2C(=O)c3ccccc3S2(=O)=O)nn1)Nc1nc2ccccc2s1`, for which the growth in assay [1] is 88.1%; in assay [2], 97.9%; in assay [3], 112%; in assay [4], 105%; in assay [5], 91.1%; in assay [6] it was 88%. In addition, the growth in assay [7] is 113%; in assay [8], 103%.
